# Source: PubChem BioAssay
# ABCB6 inh 2 – inhibitors of human ABC transporter ABCB6 | K562-ABCB6 porphyrin accumulation, flow cytometry, 1 h; hits give low values | fluorescence ratio to DMSO, % at 10 µM | hit rate 0.19% among 360,000 | AID 602162;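 active means fluorescence ratio to DMSO below 75%, the collection mean minus 3 SD; inconclusive means too few cells collected in the well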;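 further: signal is porphyrin accumulated inside mitochondria; lower ratio means ABCB6 inhibition with less porphyrin fluorescence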
# Myeloid diff MLP – compounds promoting myeloid differentiation; ER-HoxA9 myeloid progenitors, lysozyme-GFP differentiation, flow cytometry; calls only at 10 µM; hit rate 1% among 360,000;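 active means normalized GFP-positive differentiation at or above the plate's own cutoff, the solvent-only control mean plus 3 SD; inconclusive means no clear call, values can overlap the other calls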;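 further: cells exposed to compound for four days before flow analysis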
# Vif imaging – HIV Vif inhibition; HEK293T cells, Vif self-association by quenched fluorescence, imaging, 24 h; inhibition, % at 7.49 µM; hit rate 0.35% among 340,000; in the data active means inhibition above about 50%, passing the limit was not always enough; inconclusive means no clear call, values can overlap the other calls; inactive means below about 31%
# RAD54 branch – RAD54 (human) branch migration inhibition; Q92698; RAD54 Holliday junction branch migration, FAM/BHQ fluorescence; inhibition, % at 10.4 µM; hit rate 0.14% among 360,000;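 active means mean normalized replicate activity at least 40 and at least half of replicates scoring 40 or more; inconclusive means only one of the two criteria met; inactive means mean below 40 and under half of replicates reaching 40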;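 further: inhibitors cause a drop in the FAM fluorescence signal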
# Target sequence (Q92698 whole entry, looked up): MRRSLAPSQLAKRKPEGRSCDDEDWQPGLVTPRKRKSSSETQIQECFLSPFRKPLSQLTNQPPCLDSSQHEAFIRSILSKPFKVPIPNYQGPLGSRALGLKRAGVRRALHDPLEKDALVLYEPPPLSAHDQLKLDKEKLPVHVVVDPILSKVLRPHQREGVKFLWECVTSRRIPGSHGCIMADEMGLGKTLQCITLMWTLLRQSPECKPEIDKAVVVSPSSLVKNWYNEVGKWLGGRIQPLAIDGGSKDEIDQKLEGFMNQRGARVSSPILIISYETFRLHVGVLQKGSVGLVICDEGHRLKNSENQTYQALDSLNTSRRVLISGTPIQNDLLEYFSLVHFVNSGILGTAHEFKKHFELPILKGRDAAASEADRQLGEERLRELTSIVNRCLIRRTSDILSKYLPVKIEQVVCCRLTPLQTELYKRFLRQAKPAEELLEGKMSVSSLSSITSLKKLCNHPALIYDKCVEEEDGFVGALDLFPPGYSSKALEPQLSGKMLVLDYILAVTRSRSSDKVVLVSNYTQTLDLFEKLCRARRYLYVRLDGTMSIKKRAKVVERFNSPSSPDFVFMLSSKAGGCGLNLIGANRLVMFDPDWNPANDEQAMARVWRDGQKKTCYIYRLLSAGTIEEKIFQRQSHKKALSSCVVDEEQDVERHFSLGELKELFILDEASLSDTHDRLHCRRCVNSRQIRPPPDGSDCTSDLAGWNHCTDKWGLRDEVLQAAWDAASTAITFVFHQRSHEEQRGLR
# N-glyco inh – N-linked glycosylation inhibition. D54 ERlucT glycosylation luciferase reporter, 24 h; percent of 100 nM tunicamycin response. reporter increase, % at 12.5 µM. hit rate 0.23% among 360,000;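 active means mean luciferase reporter signal, scaled so untreated is 0 and the glycosylation-blocking control 100, at or above a set limit in every replicate; inconclusive means mean reaches the limit but not every replicate does; inactive means mean below the limit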;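 further: luciferase carries N-glycosylation sites so blocking glycosylation raises the light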
# Hits are given with their value; – = inactive; ? = inconclusive; · = no result given; + = active, no number. Rows were chosen to be rich in hits. Some 1.6% of all compounds tested hit in one or more screens of this group.
SMILES,ABCB6 inh 2,Myeloid diff MLP,Vif imaging,RAD54 branch,N-glyco inh
COC(=O)C1=C(c2cccc(OCc3ccccc3)c2)C[C@@H]2CC[C@H]1N2C(=O)NCc1ccc(N(C)C)cc1,–,+,–,–,–
CC[n+]1c(-c2ccccc2)c2cc(N)ccc2c2ccc(N)cc21,–,+,–,·,–
CC(C)c1ccc(-n2c(O)c(C=NCCN3CCNCC3)c(=O)[nH]c2=S)cc1,–,+,–,–,–
CN(C)c1ccc(NC(=O)CN2C(=O)CN=C(c3ccccc3)c3ccccc32)cc1,–,+,–,–,–
C=CCn1c(=O)c(C=Nc2c(OC)cccc2[N+](=O)[O-])c(O)n(CCCC)c1=O,–,–,–,·,–
CCCCCCCCCCCCCCCC[n+]1ccccc1,–,?,–,55,–
COC(=O)[C@@H]1[C@@H](CO)[C@@H]2Cn3c(ccc(C4=CCCCC4)c3=O)[C@H]1N2C(=O)CC1CC1,·,·,·,–,·
O=C1NC(=O)N(c2ccccc2)C(=O)/C1=C/c1coc2ccc(O)cc2c1=O,–,+,–,–,–
CC(C)COC(=O)c1ccccc1C(=O)OCC(C)C,–,–,–,–,–
O=C(Cc1ccccc1)OCC(=O)c1ccc(F)cc1,–,–,87,–,–
O=C(Cc1ccccc1)OCC(=O)c1ccccc1,–,–,–,–,–
CCN1[C@@H]2c3ccc(-c4cccc(OC)c4)c(=O)n3C[C@H]1[C@H](CO)[C@H]2C(=O)OC,·,·,·,–,·
c1ccc2c(CN3CCCCCCC3)c[nH]c2c1,–,+,–,–,–
CN(C)c1ccc(NC(=O)CN2C(=O)CN=C(c3ccccc3)c3cc(Cl)ccc32)cc1,–,–,–,–,–
OC1(c2ccc(F)cc2)CCNC1 (centres undefined),–,–,82,–,–
O=C(Cc1ccccn1)N1CCCCN2[C@H](CO)[C@H](c3ccc(-c4ccccc4F)cc3)[C@@H]2C1,·,·,·,–,·
C[CH2][Hg][S]c1ccccc1C(=O)O,–,+,–,–,63
C=C1C(=O)O[C@@H]2C[C@@H](C)[C@@H]3C=CC(=O)[C@@]3(C)[C@@H](O)[C@H]12,–,?,54,–,–
COC(=O)[C@H]1[C@H](CO)[C@H]2Cn3c(cccc3=O)[C@@H]1N2C(=O)C1CCCC1,·,·,·,–,·
CCOC(=O)[C@@]1(C#N)[C@@H]2C=CC(C(N)=O)=CN2[C@@H](C(N)=O)[C@@H]1c1cccc(Cl)c1,–,+,–,–,–
CCN1[C@@H]2Cn3c(ccc(-c4ccc(OC)cc4)c3=O)[C@H]1[C@@H](C(=O)OC)[C@@H]2CO,·,·,·,–,·
COc1cc2c(cc1OC)-c1c3c(cc4c1[C@@H](C2)N(C)CC4)OCO3,–,–,–,104,?
CN1CCc2nc3ccc(F)cc3c(C(N)=O)c2C1,–,–,60,–,–
COc1cc2c(cc1OC)-c1c(OC)c(OC)cc3c1C(C2)N(C)CC3 (centres undefined),–,–,–,62,–
COc1ccc(C(=O)N/N=C/C23CC[C@@H](O)CC2(O)CC[C@@H]2[C@@H]3CCC3(C)C(C4=CC(=O)OC4)CCC23O)cc1 (some centres undefined),–,+,–,·,38
SMILES,ABCB6 inh 2,Myeloid diff MLP,Vif imaging,RAD54 branch,N-glyco inh
CC12CC[C@H]3[C@@H](CCC4(O)C[C@H](O)CCC34/C=N/NC(=O)c3ccc(O)cc3)C1(O)CCC2C1=CC(=O)OC1 (some centres undefined),–,–,–,–,–
CCCCn1c(=O)c(C(=O)Nc2cnccn2)c(O)c2ccccc21,–,+,–,·,–
COc1ccc(C#Cc2ccc([C@@H]3[C@H]4CN(C(=O)Cc5cccnc5)CCCCN4[C@H]3CO)cc2)cc1,·,·,·,–,·
CCCCn1c(O)c(C(CC)=NCc2cc(OC)cc(OC)c2)c(=O)[nH]c1=O,–,–,–,–,–
CCOC(=O)[C@]1(C#N)[C@@H]2C=CC(C(N)=O)=CN2[C@@H](C(N)=O)[C@@H]1c1ccc(F)cc1,–,–,–,·,–
COC(=O)C1=C(c2ccc(F)cc2OCc2ccccc2)C[C@@H]2CC[C@H]1N2C(=O)NCc1ccccc1Cl,–,+,–,–,–
CC12CC[C@H]3[C@@H](CCC4(O)C[C@H](O)CCC34/C=N/NC(=O)c3ccccc3O)C1(O)CCC2C1=CC(=O)OC1 (some centres undefined),–,–,–,·,32
O=C(Cc1ccccn1)N1CCCCN2[C@H](CO)[C@H](c3ccc(C#Cc4ccccc4)cc3)[C@@H]2C1,·,·,·,–,·
CC(C)CC#Cc1ccc([C@H]2[C@@H](CO)N3CCCCN(C(=O)Cc4ccccn4)C[C@H]23)cc1,·,·,·,–,·
CC[n+]1c(/C=C/C=C/c2ccc(N(C)C)cc2)sc2ccccc21,–,?,–,–,28
COC(=O)C1=C(c2ccc(F)cc2OCc2ccccc2)C[C@@H]2CC[C@H]1N2C(=O)NCCOc1ccccc1Cl,–,–,–,–,–
O=C(/C=C/c1ccc2c(c1)OCO2)c1c(O)n(CCc2ccccc2)c(=O)[nH]c1=O,–,–,–,–,–
O=C1NC(=O)N(c2ccc(Cl)cc2)C(=O)/C1=C/c1coc2ccc(O)cc2c1=O,–,+,–,–,–
CCCCn1c(O)c(C(C)=NCc2cc(OC)cc(OC)c2)c(=O)[nH]c1=O,–,+,–,–,–
COc1ccc(-n2c(/C=C/c3ccc(O)c(OC)c3)nc3ccccc3c2=O)cc1,–,+,–,–,–
COc1cc(/C=C/C(=O)c2c(O)n(CCc3ccccc3)c(=O)[nH]c2=O)ccc1O,–,+,–,·,–
O=C(O)[C@H]1[C@H](CO)[C@H]2Cn3c(ccc(-c4cccc(F)c4)c3=O)[C@@H]1N2CCc1ccccc1,·,·,·,–,·
C=CCn1c(=O)c(C=Nc2cccc([N+](=O)[O-])c2)c(O)n(CCCC)c1=O,–,+,–,–,–
C/C=C(\C)C(=O)N[C@@H](c1ccccc1)[C@@H](O)C(=O)O[C@H]1C[C@@]2(O)[C@@H](OC(=O)c3ccccc3)C3[C@](C)(C(=O)[C@H](OC(C)=O)C(=C1C)C2(C)C)[C@@H](O)C[C@H]1OC[C@@]31OC(C)=O (some centres undefined),–,+,–,–,–
Nc1c2c(nc3ccccc13)CCN(Cc1ccccc1)C2,–,–,–,–,–
COC(=O)[C@H]1[C@H](CO)[C@H]2Cn3c(ccc(/C=C/c4ccccc4)c3=O)[C@@H]1N2Cc1ccccc1F,·,·,·,–,·
CC=Cc1ccc2n(c1=O)C[C@@H]1[C@@H](CO)[C@H](C(=O)O)[C@H]2N1S(=O)(=O)c1ccccc1F (mixture of isomers),·,·,·,–,·
O=C(Cc1ccccn1)N1CCCCN2[C@H](CO)[C@H](c3ccc(Br)cc3)[C@H]2C1,·,·,·,–,·
CCCCCCC[n+]1ccc(-c2cc[n+](CCCCCCC)cc2)cc1,–,–,–,–,–
Cc1cc(/C=C2\C(=O)NC(=O)N(c3ccc(Cl)cc3)C2=O)c(C)n1-c1cccc(C(=O)O)c1,–,–,–,–,–
Cc1ccccc1-c1ccc([C@@H]2[C@H](CO)N3CCCCN(C(=O)Cc4ccccn4)C[C@@H]23)cc1,·,·,·,–,·
